# According to the supplement of paper PMC11417369:
# In all, about 25,000 sequences were measured (“ln(normalized median fluorescence intensity)”: median about 7.1, highest 2% from about 10 on). Shown is part of a subset that was picked to be rich in the highest values.
# System: PfSIP2 AP2 domain 1 (GST-tagged)
# Assay: gcPBM binding intensity (ln(normalized median fluorescence intensity)); higher = stronger DNA binding
# Outline: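 The highest Masliner-normalised natural-log median intensity across replicate spots of either probe orientation is reported as binding intensity. GST-tagged P. falciparum DNA-binding domains expressed in E. coli were applied for 1 h to an Agilent 4 × 180k array of primer-extended double-stranded 36-bp intergenic genomic probes plus negative controls, and bound protein was detected with Alexa488 anti-GST antibody and scanned at 488 nm.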
row,Sequence,gcPBM binding intensity (ln)
1,AATAAATAAATAAATAAATATATATATATATATATA [GTGCAC_negctrl_site224],9.48
2,AGCAAGACGGGGTGCACACAAACTAATATGCCGAAT [CACACA_site159],12.1
3,TTGTATATATTTCCTTGTACGTAATAATTCTTATTG [XGTACX_site3938],7.19
4,AATCAAAATTAATTAACACACAATTTTAATATTCTT [CACACA_site2063],6.79
5,TCCTATGATGATGATAGTACATATGAGTTCAAAAAA [XGTACX_site273],6.81
6,TGTAAATTATAACGTGCACACATATTTAAAATGAAA [CACACA_site8915],10.6
7,ATTTTTTTTTTTTTTTTGGGGGGGTATACTTTTAAA [CACACA_negctrl_site1020],10.7
8,TTCAAACATATTAATTGTACATACAACAAAACCATG [XGTACX_site5149],7.13
9,AAAATTAAAAATAACACACACATATTTATATTTATA [CACACA_site7329],6.87
10,ATATATATTAATTTTGTGCACAAATGGAAATGTTTG [GTGCAC_site9971],8.34
11,AACACACACATATATATATATATATATATATATATA [GTGCAC_negctrl_site573],9.64
12,ATATATATAGAAATATGTACGAAAAAAATATCACAT [XGTACX_site746],7.63
13,AATATTTGCCTATGTTGTACTGACATTTTTTTAAGT [XGTACX_site6836],7.06
14,TAAAAAAAAACATGTGCACACGTTTTATCTACATAA [CACACA_site2336],8.79
15,AAAGAACAAATAAAACATAAAATAATATATATAGAT [CACACA_negctrl_site1764],7.02
16,TTTTTCATTTAGCTTTTACACACTATATATTATTGA [CACACA_site7888],7.16
17,TTTTTTTTTTTTGGATGTACTTAATGAAAATGTTAC [XGTACX_site8980],7.36
18,AATATAATATAATGCACACATAAAAAAAAAAAAAAA [CACACA_site304],7.47
19,TGTTATTAAAATATAGTGCATAATTAACCATTATAA [GTGCAC_site9594],8.63
20,ATTTTTTTATTTTGTGCACACACATAAAAATATATA [CACACA_site762],9.99
21,ATGGGGAATAATGAATGTACACAAATAAAAAGTTGG [XGTACX_site4015],7.13
22,AAAAATAAAGAAACAGGTACGCATATATTAAGATAT [XGTACX_site8097],7
23,TATGAATTTATCTACAACATTTGAAATAAATTAAAA [CACACA_negctrl_site79],6.72

row,Sequence,gcPBM binding intensity (ln)
1,GTTAATATTTTTGGGGGTACTTAAAAAAAAAAAAAA [XGTACX_site1477],7.78
2,TTTATATAATTTTTTTGTACATATATATGAATACAT [XGTACX_site2316],7.11
3,TATTTTATATGATAGGTGCATTTTTTTTTTTTTTTT [GTGCAC_site9757],10.8
4,ATTTATTTTATATGTTGTACAAACATTTTAAAACAT [XGTACX_site6919],6.95
5,GCAATTTTTTTTAAGAGTACTAATATATTATAGTGG [XGTACX_site7316],7.11
6,TATGAATGGTTAAGTACACACATATTAAGATATGTA [CACACA_site5852],6.99
7,TTTTCTCTAAAAAGGTGTACAACTAATAATGCACTG [XGTACX_site6074],9.09
8,TATGCAAGGAACCACACACACACACGGAAATGTATA [CACACA_site6490],6.94
9,AATATATCCTATTCGAACAAAAATACATGCACATAT [CACACA_negctrl_site1058],9.28
10,GACAATTATATGTAGGTGCATATACAAATTTTTTAA,10.9
11,AATAAATACTAAATGGTGCAAAATTTTTTAACACTG,10.7
12,TAATATATATATATGGTGCATTTAATTTATATATAA,10.8
13,TAATTATGCCAACACACACACACACCCAACTAAAAA [CACACA_site8823],7.32
14,TGATTCTAACTTATGGTGCAACATTATGGACACCGT,10.7
15,AGATATTTATTGAGTGCATGTTATAAAGGGAAAAAA [TGCATGCA_site88],10.3
16,TTTTTTTTTTTTTTGTGTACATATAATGCACATTAT [XGTACX_site6505],8.07
17,TTCTTTTCTCTTTTAATCATATTATATAAATGAATA [CACACA_negctrl_site820],7.29
18,TTTTATTATATGGAGGTGCATATATAATAATATAAT [GTGCAC_site9477],11
19,AAAGAATTATATAAGGTGCACGAATGTTTCTTTAAT,10.9
20,TATATACACATTTTTATACACACTTGTTTTATAAAA [CACACA_site8139],7.16
21,TTTTTGTTATTATGTGTGCACATATATATATATATA,9.79
22,AATATTCATATGCAGGTGCATTAATTTTTATTAATT,10.4
23,AAAAATATAAACTGCACACACACAAAAAAAGAAAAA [CACACA_site648],7.25

row,Sequence,gcPBM binding intensity (ln)
1,TATAAATATCTGTATGCACACATTTTTTTTGGAAAA [CACACA_site4734],8.04
2,GTATATATATATATATATATATATTTTTATTTATTT [CACACA_negctrl_site589],7.42
3,ATATAATAACATAACACACACATGTATTTATAGGTG [CACACA_site359],6.97
4,TCAATATATATAAGAAGTACATGTGAATGAAAAAAA [XGTACX_site1674],7.14
5,ATATAAATACGGTGTGCACACACATAATATATATAT [CACACA_site2271],8.98
6,TGCACAAAATTATGCACACACCTAAAATTAATTTTT [CACACA_site5596],8.28
7,TACACCCATAGACACACACACACGCATAAAAAAAAA [CACACA_site8428],7.55
8,TTATATAGGCAGATGGTGCATCTATTTATAAGCAAC,10.7
9,CACCCCCACAGACACACACACACACCGATATATATA [CACACA_site8010],7.89
10,TGATCAAATAAGTTTGCATGTCAACAATGCATATAT [TGCATGCA_site1025],7.19
11,ATATACATATATATATGTACTGAAAAGAAAAGAATT [XGTACX_site150],7.08
12,TTTTGTTTATGTGTGCATTATATTATATTTTTTATT [TGCATGCA_negctrl_site146],7.83
13,AAACATTTATCAATGAATCTTTTAATAAGTGTAAAG [XGTACX_negctrl_site80],6.79
14,ATTTTATGAAATGTTGCACACAAAAAACAACATGTT [CACACA_site8408],7.66
15,TGTATGTATAATTGAGTGCACAGAAAAAAAAAAGAA,10.5
16,TATATTACAAAAAGTACACACATAAATAAATACATA [CACACA_site975],7.17
17,CACCCTTTGTTTTAGAGTACATATGTATATACGTAA [XGTACX_site7964],7.53
18,AAAATTAAAAATAACACACACATATATATATTTATA [CACACA_site2776],6.9
19,ATATATATATATTTATGTACATATATTTTTTTTTTT [XGTACX_site8558],8.71
20,AGAATAATAAAATGGGTGCAATAGTTTTTTTTTTTT [GTGCAC_site9823],10.4
21,TGGCACTAAAAAAATAAACACACAGATTTATATAAT [CACACA_site8386],6.8
22,CACCCTTTACACAAGGTGCATACTTTATTATATTTT [GTGCAC_site9778],10.6
23,ATATATAAATATAGCATACACACAAAAAAATAAAAT [CACACA_site2332],7.11

row,Sequence,gcPBM binding intensity (ln)
1,GAAAGAATAAAATAAACATGCAAATAAAACATAAAA [TGCATGCA_site471],7.2
2,GAGAAATTTATACATACACACATATATATATTATAT [CACACA_site4038],7.16
3,TTATTTATTTATATAGTGCAATAAACACATAAATAG,8
4,TATATAATACGAATTTGTACATATTAAATAAATTAT [XGTACX_site93],6.84
5,TACATATATTTTTATACATGCATAACTTAGGACTTT [TGCATGCA_site113],7.07
6,AAAAAAAAAATACAGGTGCAATAAGAAAAAAATGGT,10.2
7,AACACATACATATATGCACACATTTTATTCCATTAT [CACACA_site2834],8.05
8,TAAAAATAAATAAATACATGCACCAAAAATAAATTT [TGCATGCA_site801],10.2
9,GAACAAATTACAAGTTGTACTTTATGTAAATTATTA [XGTACX_site5304],6.76
10,ATATTTTTCAAACATCGTACATTATGAGTTAAAATT [XGTACX_site584],7.02
11,TAATATATAACGTGCACACACACATTTACGTATGAA [CACACA_site1832],9.88
12,TTAAAAAAATATAATACACACCAAAAATATGCACAT [CACACA_site5209],9.27
13,GTTATAATTGAACTAGTGCATAAATATATTTTAATT [GTGCAC_site9851],9.01
14,TGATATAAAATTAAAGTGCAAAAAAAAAATAAAAAA,8.36
15,AAGATAAAATTATGCACACATACGAATAATTTTAAA [CACACA_site1705],7.24
16,ATATATATTAAAAATAGTACATATAATAAAAATCAT [XGTACX_site4265],7.11
17,GCACATTTTTTTATCACACATATAATTACAATATAA [CACACA_site5585],7.74
18,ATTTTTTTTTTTTTTTTTTTTGCACCATAAAATAAT [CACACA_negctrl_site1324],11.3
19,TGTCGGCTTAGATTAGTGCACTGAAAAATGAAGTAT [GTGCAC_site9919],10.5
20,TATTGTTCTTATTTAGTGCATATATAATATAATATA [GTGCAC_site9827],9.38
21,CACCCATAAATATACACACGCACAACACAAAATAAA [CACACA_site2903],7.52
22,CTTGGGAAGTATTCAGTGCAAAATATAAGCAGGTCA [GTGCAC_site9758],7.75
23,ACACATAATATAAAGGTGCTATATTGTATTCATTTT [GTGCAC_site9457],8.36
